Molecules are shown by their SMILES. Active and inactive are the calls of the source.

Experiment [1] is described as follows: small molecules captured by biotinylated probe aFSTL3 – biochemical, small-molecule microarray, fluorescence 635/667, stem cell growth factor project, primary screen (AID 1064).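 Also: measures binding of the biotinylated anti-FSTL3 antibody to printed compounds.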 The following applies: higher = more signal.
The nature of experiment [2]: binders from COS7 lysate, DM2A8 probe, primary screen, torsin A project, cell lysate, small-molecule microarray, fluorescence 635/667 (AID 1065). To be noted: higher = more signal, COS7 lysate expressing mutant human TOR1A.
Experiment [3] is described as follows: small molecules captured by biotinylated probe aFGF2 – biochemical, small-molecule microarray, fluorescence 635/667, stem cell growth factor project, primary screen (AID 1067).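 Also: measures binding of biotinylated aFGF2 protein to printed compounds on slides; z-score merges feature fluorescence and signal-to-noise across triplicate slides.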 The following applies: higher = more signal.
Experiment [4] is described as follows: small molecules captured by biotinylated probe aFGF10 – biochemical, small-molecule microarray, fluorescence 635/667, stem cell growth factor project, primary screen (AID 1071).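 Also: score merges 667 nm spot intensity and signal to noise from triplicate slides.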 To be noted: higher = more signal.
Experiment [5] has as its target Neurogenic locus notch homolog protein 2 (Homo sapiens) (UniProt Q04721). The experiment can be described thus: small molecules binding Notch2 protein – biochemical, small-molecule microarray, 635 nm fluorescence, stem cell growth factors, primary screen (AID 1073). The following applies: higher = more signal.
Experiment [6] addresses Pro-neuregulin-1, membrane-bound isoform (Homo sapiens) (UniProt Q02297). Put plainly: small molecules binding neuregulin-1 protein – biochemical, small-molecule microarray, fluorescence 635/667, psychiatric disease protein project, primary screen (AID 1075).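 Also: score combines 667 nm spot fluorescence with signal to noise.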 The following applies: NRG1 binding, 635 nm fluorescence, higher = more signal.
The test system of experiment [7] is Neuregulin-1 EGF-like domain. Put plainly: small molecules binding NRG1 EGF domain – biochemical, small-molecule microarray, 635 nm fluorescence, primary screen (AID 1081).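 Also: binding of the protein to compounds printed on small-molecule microarray slides.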 To be noted: higher = more signal.
Experiment [8] in a line: FRG1 expression reporter modulators in myotubes – cell-based, C2C12 myotubes, firefly/Renilla luciferase, luminescence, FRG1 inhibition for FSHD, primary screen (AID 1084). The following applies: FRG1 promoter luciferase, higher = more signal, called active from +8 up or from −8 down.
Experiment [9] in a line: small molecules captured by biotinylated probe aFST – biochemical, small-molecule microarray, fluorescence 635/667, stem cell growth factor project, primary screen (AID 1086).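 Also: score merges 667 nm fluorescence with signal-to-noise of each printed compound spot.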 To be noted: higher = more signal.
A short description of experiment [10]: binders of probe aHhip on microarray, primary screen, stem cell growth factor project, biochemical, small-molecule microarray, fluorescence 635/667 (AID 1087).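 Also: score merges spot fluorescence at 667nm with spot signal to noise ratio.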 To be noted: higher = more signal.
Experiment [11] concerns PRMT1 (protein arginine N-methyltransferase 1). The experiment can be described thus: small molecules binding arginine methyltransferase PRMT1 – biochemical, small-molecule microarray, 635 nm fluorescence, primary screen (AID 1088).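 Also: binding of Prmt1 protein to compounds spotted on small-molecule microarray slides.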 To be noted: higher = more signal.
Experiment [12] is described as follows: growth effects on S. cerevisiae YJM789 – YJM789 clinical isolate, OD600, 24 h, basal, primary screen (AID 1089).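 Also: growth of clinical yeast isolate S. cerevisiae YJM 789 seeded 1000 cells per well; test concentration not given here.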 The following applies: higher = more signal, called active from +8 up or from −8 down.
Experiment [13] is described as follows: S. pombe growth modifiers, basal conditions – strain 972, OD600, 24 h, no modulator, primary screen (AID 1090).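 Also: basal condition with compound alone and no growth modifier present; test concentration not given here.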 To be noted: S. pombe 972 growth, higher = more signal, called active from +8 up or from −8 down.
Experiment [14] in a line: budding yeast growth modifiers under rapamycin – strain BY4716, OD600, 96 h, primary screen (AID 1091). Also: test concentration not given here. To be noted: S. cerevisiae BY4716 + rapamycin, higher = more signal, called active from +8 up or from −8 down.
Experiment [15] addresses Torsin-1A-interacting protein 2 (Homo sapiens) (UniProt Q8NFQ8). The experiment can be described thus: small molecules binding lysate-expressed LULL1 – cell lysate, human LULL1 lysate, 635/667 nm fluorescence, primary screen (AID 1092).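 Also: probe is lysate of COS7 cells overexpressing human LULL1; score merges per-feature 667 nm fluorescence with signal-to-noise.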 To be noted: small-molecule microarray, hLULL1 lysate binding, 635 nm fluorescence; higher = more signal.
A short description of experiment [16]: optical density change of DRC41 E. coli – strain DRC41, OD650, 24 h, E. coli filamentation project, primary screen (AID 1093).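 Also: MC1000 strain lacking acrAB efflux and sulA so SOS filamentation is blocked; test concentration not given here.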 To be noted: E. coli DRC41 growth, higher = more signal, called active from +8 up or from −8 down.
Experiment [17] is described as follows: probe aLefty2 binding to arrayed compounds – biochemical, biotinylated probe, 635/667 nm fluorescence, primary screen (AID 1094).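 Also: score merges spot fluorescence near 667 nm with spot signal-to-noise ratio.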 To be noted: small-molecule microarray, higher = more signal.
For experiment [18], the system named is Noggin (protein binding on small-molecule microarray). The experiment can be described thus: small molecules binding Noggin protein – biochemical, 635/667 nm fluorescence, primary screen (AID 1095).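 Also: score merges 667 nm feature fluorescence with signal to noise over triplicate slides.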 The following applies: 635 nm fluorescence, higher = more signal.
Experiment [19] deals with Neurogenic locus notch homolog protein 3 (Homo sapiens) (UniProt Q9UM47). Put plainly: small molecules binding NOTCH3 protein – biochemical, 635/667 nm fluorescence, primary screen (AID 1096). To be noted: small-molecule microarray, 635 nm fluorescence, higher = more signal.
The nature of experiment [20]: probe aEGFR binding to arrayed compounds – biochemical, biotinylated probe, 635/667 nm fluorescence, primary screen (AID 1097).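 Also: probe is a biotinylated anti-EGFR antibody binding compounds printed on slides; score combines fluorescence near 667 nm and signal to noise of each spot.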 To be noted: small-molecule microarray, higher = more signal.

Torsin-1A-interacting protein 2 (Homo sapiens), sequence (Q8NFQ8 whole entry, looked up): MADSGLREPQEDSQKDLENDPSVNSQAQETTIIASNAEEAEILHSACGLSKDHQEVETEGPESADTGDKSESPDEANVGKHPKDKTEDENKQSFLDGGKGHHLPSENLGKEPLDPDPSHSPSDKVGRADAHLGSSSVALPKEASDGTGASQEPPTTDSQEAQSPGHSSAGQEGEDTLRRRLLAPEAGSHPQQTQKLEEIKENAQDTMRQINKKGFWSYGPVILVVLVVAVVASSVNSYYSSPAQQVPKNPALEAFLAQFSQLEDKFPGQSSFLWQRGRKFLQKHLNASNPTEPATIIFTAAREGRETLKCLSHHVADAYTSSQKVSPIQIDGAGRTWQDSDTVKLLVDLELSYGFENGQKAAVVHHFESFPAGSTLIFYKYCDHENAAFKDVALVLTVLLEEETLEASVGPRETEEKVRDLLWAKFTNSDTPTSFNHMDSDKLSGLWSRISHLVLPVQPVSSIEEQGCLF
Pro-neuregulin-1, membrane-bound isoform (Homo sapiens), sequence (Q02297 whole entry, looked up, the tested form may be a part, canonical isoform): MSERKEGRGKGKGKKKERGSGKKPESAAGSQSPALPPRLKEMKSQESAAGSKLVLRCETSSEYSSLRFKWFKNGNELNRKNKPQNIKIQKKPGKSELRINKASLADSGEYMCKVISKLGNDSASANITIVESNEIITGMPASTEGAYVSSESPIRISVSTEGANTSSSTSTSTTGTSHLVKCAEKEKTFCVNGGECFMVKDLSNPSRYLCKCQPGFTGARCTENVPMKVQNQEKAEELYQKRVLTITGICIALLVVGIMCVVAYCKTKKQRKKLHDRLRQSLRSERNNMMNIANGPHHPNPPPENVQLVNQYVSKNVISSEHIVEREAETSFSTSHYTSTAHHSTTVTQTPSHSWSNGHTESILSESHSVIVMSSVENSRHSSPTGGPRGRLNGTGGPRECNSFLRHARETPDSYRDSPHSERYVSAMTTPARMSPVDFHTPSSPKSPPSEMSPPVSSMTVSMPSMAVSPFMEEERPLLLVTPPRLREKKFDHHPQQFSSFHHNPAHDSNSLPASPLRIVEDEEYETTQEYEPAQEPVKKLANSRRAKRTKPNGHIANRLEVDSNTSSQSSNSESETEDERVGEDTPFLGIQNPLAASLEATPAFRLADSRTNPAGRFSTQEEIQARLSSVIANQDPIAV
Neurogenic locus notch homolog protein 2 (Homo sapiens), sequence (Q04721 whole entry, looked up, canonical isoform): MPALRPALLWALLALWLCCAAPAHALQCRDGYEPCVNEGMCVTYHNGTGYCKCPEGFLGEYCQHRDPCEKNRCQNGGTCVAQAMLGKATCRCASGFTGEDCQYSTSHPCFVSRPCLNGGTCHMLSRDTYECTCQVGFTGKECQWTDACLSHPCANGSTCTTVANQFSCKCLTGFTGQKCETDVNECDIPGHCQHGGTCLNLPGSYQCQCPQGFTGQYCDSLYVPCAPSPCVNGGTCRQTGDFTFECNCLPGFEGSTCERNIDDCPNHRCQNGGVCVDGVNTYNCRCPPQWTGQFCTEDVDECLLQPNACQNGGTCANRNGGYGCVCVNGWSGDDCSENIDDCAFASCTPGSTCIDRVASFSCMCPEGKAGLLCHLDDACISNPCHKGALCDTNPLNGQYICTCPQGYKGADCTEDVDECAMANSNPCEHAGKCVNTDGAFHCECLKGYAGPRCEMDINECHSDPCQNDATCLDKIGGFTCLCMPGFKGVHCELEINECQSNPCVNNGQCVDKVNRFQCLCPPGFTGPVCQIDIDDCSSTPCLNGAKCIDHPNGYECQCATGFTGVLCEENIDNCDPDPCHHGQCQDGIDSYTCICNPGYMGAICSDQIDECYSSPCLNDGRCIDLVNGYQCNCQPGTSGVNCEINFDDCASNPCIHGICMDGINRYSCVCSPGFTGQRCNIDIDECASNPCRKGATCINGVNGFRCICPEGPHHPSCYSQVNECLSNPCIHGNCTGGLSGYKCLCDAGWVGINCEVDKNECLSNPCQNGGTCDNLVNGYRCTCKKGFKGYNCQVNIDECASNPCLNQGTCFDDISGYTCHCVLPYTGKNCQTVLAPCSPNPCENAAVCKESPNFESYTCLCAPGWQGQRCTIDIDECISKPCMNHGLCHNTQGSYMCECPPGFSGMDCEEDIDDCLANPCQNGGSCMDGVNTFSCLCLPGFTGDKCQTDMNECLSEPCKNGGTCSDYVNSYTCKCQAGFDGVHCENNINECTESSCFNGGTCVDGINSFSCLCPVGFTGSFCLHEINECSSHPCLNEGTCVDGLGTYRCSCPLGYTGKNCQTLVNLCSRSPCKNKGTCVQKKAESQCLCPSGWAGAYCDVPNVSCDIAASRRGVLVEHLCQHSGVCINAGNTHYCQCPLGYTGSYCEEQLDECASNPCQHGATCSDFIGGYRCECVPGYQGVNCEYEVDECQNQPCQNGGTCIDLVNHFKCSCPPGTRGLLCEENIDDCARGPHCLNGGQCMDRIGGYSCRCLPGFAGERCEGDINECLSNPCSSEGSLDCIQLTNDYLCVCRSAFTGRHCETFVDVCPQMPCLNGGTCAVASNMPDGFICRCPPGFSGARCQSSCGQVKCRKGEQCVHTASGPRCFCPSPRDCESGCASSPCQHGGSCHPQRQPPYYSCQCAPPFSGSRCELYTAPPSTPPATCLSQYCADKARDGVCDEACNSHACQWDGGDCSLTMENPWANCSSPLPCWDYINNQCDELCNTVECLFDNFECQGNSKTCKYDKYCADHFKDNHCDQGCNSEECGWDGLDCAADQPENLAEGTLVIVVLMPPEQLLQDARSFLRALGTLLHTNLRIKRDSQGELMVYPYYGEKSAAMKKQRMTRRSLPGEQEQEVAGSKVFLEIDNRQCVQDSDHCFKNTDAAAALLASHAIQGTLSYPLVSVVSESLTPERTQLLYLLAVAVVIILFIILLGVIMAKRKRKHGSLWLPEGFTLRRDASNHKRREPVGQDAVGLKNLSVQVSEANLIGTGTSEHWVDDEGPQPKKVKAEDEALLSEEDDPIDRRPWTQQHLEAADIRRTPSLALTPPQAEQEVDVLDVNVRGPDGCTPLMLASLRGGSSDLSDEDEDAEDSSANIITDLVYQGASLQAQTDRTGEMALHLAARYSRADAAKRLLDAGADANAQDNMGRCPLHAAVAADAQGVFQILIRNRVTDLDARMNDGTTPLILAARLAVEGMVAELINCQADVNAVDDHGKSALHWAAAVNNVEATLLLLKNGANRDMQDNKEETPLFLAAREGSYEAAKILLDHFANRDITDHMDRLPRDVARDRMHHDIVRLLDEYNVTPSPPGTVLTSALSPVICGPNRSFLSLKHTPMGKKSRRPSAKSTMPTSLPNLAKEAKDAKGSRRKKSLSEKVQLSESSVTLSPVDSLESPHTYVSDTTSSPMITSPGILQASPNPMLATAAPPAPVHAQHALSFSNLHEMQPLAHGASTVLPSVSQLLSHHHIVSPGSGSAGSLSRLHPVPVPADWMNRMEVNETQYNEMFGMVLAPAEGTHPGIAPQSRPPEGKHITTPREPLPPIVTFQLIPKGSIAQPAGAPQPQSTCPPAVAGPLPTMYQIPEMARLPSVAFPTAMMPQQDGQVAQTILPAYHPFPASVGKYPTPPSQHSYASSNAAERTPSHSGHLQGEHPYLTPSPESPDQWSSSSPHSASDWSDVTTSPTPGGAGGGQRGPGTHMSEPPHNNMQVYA

As to `C=C(CCCC)/C(=C/C[C@@H](OC(=O)c1ccncc1)c1cccc(OCCO)c1)c1cnc2ccccc2c1`, the composite z-score in experiment [1] was 0.186; in [2], 0.935; in [3] it was 0.049; in experiment [4] it was 1.03; in [5], 1.3; in experiment [6] it was 0.972. The composite z-score in [7] came out at 1.13; in experiment [9] it was 0.0095; in experiment [10], 0.443; in experiment [11], 1.57; in [15], 1.52; in experiment [17], 0.0113. Further, the composite z-score in [18] was 1.55; in [19], 1.06; in experiment [20] it was 0.0617. Moreover, the z-score in [8] was 2.51 (inactive); in experiment [12], -2.12 (inactive); in experiment [13], -1.98 (inactive); in [14] it was 1.53 (inactive); in experiment [16] it was 0.657 (inactive).

As for `CC(C)CNC(=O)[C@@H]1c2ccccc2C(=O)N(Cc2cc(F)cc(C(F)(F)F)c2)[C@H]1c1ccc(CO)cc1`, the composite z-score in experiment [1] was 0.366; in experiment [2], -0.23; in experiment [3], 0.0079; in experiment [4] it was 0.207; in experiment [5] it was 0.561; in experiment [6], 0.38. Also, the composite z-score is 1.23 in experiment [7]; 0.0604 in experiment [9]; -0.0237 in experiment [10]; 1.4 in experiment [11]; 1.73 in [15]; 0.188 in experiment [17]. The values for the composite z-score in experiment [18], in experiment [19] and in [20] were 0.179, 0.379 and -0.0214, respectively. Also, the z-score is -1.78 (inactive) in experiment [8]; -0.212 (inactive) in experiment [12]; -0.758 (inactive) in [13]; -0.483 (inactive) in experiment [14]; 2.93 (inactive) in [16].

`O=C1O[C@@H](c2ccccc2)[C@@H](c2ccccc2)N2[C@@H](c3ccccc3OCCO)[C@]3(C(=O)Nc4ccc(C#CC5=CCCCC5)cc43)[C@@H](C(=O)NC[C@H](O)c3ccccc3)[C@H]12`: the composite z-score is -0.595 in experiment [1]; 2.06 in experiment [2]; 0.0296 in experiment [3]; 0.648 in experiment [4]; 0.948 in [5]; 1.42 in experiment [6]. For the same compound, the composite z-score is 1.01 in experiment [7]; 0.517 in experiment [9]; -0.0391 in experiment [10]; 1.55 in experiment [11]; 2.38 in experiment [15]; -0.273 in experiment [17]. Also, the composite z-score was 0.988 in experiment [18], 1.11 in experiment [19] and -0.0371 in experiment [20]. For the same compound, the z-score in experiment [8] is -0.279 (inactive); in experiment [12] it was 1.03 (inactive); in [13], 0.112 (inactive); in experiment [14], 3.61 (inactive); in experiment [16], 1.38 (inactive).

As for `C=CCOC(=O)[C@@H]1[C@H]2C(=O)O[C@H](c3ccccc3)[C@H](c3ccccc3)N2[C@H](c2ccc(OCCOC(=O)[C@H]3C[C@H]4C(=O)N[C@@H](CC(C)C)C(=O)N4[C@H]3c3ccc(O)cc3)cc2)[C@@]12C(=O)Nc1ccc(I)cc12`, the composite z-score turned out to be 0.054 in experiment [1]; 1.42 in [2]; 0.0333 in experiment [3]; 0.868 in experiment [4]; 0.718 in [5]; 0.535 in [6]. In addition, the composite z-score was 1.35 in experiment [7]; 0.496 in [9]; -0.0994 in [10]; 1.54 in experiment [11]; 2.75 in [15]; -0.0229 in experiment [17]. The values for the composite z-score in [18], in experiment [19] and in experiment [20] were 1.81, 1.06 and 0.0582, respectively. In addition, the z-score in [8] was -0.477 (inactive); in experiment [12], 0.157 (inactive); in experiment [13], 1.11 (inactive); in experiment [14], 2.65 (inactive); in experiment [16], 0.574 (inactive).

With `CCOC(=O)C1=CC[C@@H](c2ccccc2)N(S(=O)(=O)c2ccc(C)cc2)C1`, the composite z-score in experiment [1] is 0.694; in [2], 0.235; in [3] it was 0.0497; in [4], -0.0495; in experiment [5], 0.681; in experiment [6], -0.273. The composite z-score is 0.643 in experiment [7]; 0.648 in experiment [9]; 0.0274 in [10]; -0.363 in [11]; 0.353 in experiment [15]; 0.365 in experiment [17]. The composite z-score in experiment [18] is -0.0914; in [19] it was -0.198; in [20], -0.0521. The z-score in experiment [8] is -3.73 (inactive); in experiment [12], 0.483 (inactive); in experiment [13], 1.09 (inactive); in experiment [14] it was 2.72 (inactive); in experiment [16] it was -0.855 (inactive).

The values are drawn from PubChem BioAssay.
